Assay results reported in PubChem BioAssay AID1159580 (chemical genetic matrix, 2015).
Several values for one entry are separate records, joined by “and”; a condition that tells them apart may be missing. Identical values can stand only once. The whole screen tested about 5,500 compounds, of which about 2,000 (36%) were called active. Roughly 18% stayed inconclusive and do not appear here. Rule as the data show it: active = normalized growth mostly below about 0.91 (no sharp cut-off); inconclusive = no clear call, values can overlap the other calls; inactive = mostly above about 0.92. This is one part of the list.

Experiment: chemical genetic growth profiling, strain panel (AID 1159580);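 also: tested at 20 µM; growth read once vehicle control cultures reached saturation at 30 °C; 1 = growth at the plate median or of vehicle wells; lower values mean less growth of the strain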
Conditions: S. cerevisiae deletion strains, growth OD

Measured: normalized growth

c1coc(CNc2ncnc3nc[nH]c23)c1
inactive: locus YAL013W, strain DEP1, stronger effect = lower value 0.998 | locus YAL021C, strain ccr4, stronger effect = lower value 0.995 | locus YAL026C, strain drs2, stronger effect = lower value 0.997 | locus YAL030W, strain snc1, stronger effect = lower value 1 | locus YBL061C, strain skt5, stronger effect = lower value 0.997 | locus YBR009C, strain hhf1, stronger effect = lower value 0.988 | locus YBR021W, strain FUR4, stronger effect = lower value 1.02 | locus YBR023C, strain chs3, stronger effect = lower value 0.996 | locus YBR171W, strain sec66, stronger effect = lower value 0.994 | locus YBR229C, strain ROT2, stronger effect = lower value 1.01 | locus YBR231C, strain swc5, stronger effect = lower value 1 | locus YBR279W, strain paf1, stronger effect = lower value 1 | locus YCL011C, strain gbp2, stronger effect = lower value 1 | locus YCL016C, strain dcc1, stronger effect = lower value 1 | locus YCL029C, strain bik1, stronger effect = lower value 0.991 | locus YCL061C, strain MRC1, stronger effect = lower value 1.01 | locus YCL069W, strain vba3, stronger effect = lower value 0.999 | locus YCR088W, strain abp1, stronger effect = lower value 0.991 | locus YDL005C, strain med2, stronger effect = lower value 0.995 | locus YDL035C, strain GPR1, stronger effect = lower value 1.01 | locus YDL040C, strain nat1, stronger effect = lower value 0.996 | locus YDL074C, strain BRE1, stronger effect = lower value 0.997 | locus YDL101C, strain DUN1, stronger effect = lower value 0.995 | locus YDL134C, strain PPH21, stronger effect = lower value 1.01 | locus YDL185W, strain tfp1, stronger effect = lower value 0.964 | locus YDL192W, strain arf1, stronger effect = lower value 0.99 | locus YDR001C, strain nth1, stronger effect = lower value 0.993 | locus YDR069C, strain doa4, stronger effect = lower value 1 | locus YDR101C, strain arx1, stronger effect = lower value 0.996 | locus YDR137W, strain rgp1, stronger effect = lower value 0.964 | locus YDR150W, strain NUM1, stronger effect = lower value 0.992 | locus YDR159W, strain sac3, stronger effect = lower value 0.974 | locus YDR162C, strain NBP2, stronger effect = lower value 0.992 | locus YDR195W, strain ref2 0.974 | locus YDR297W, strain sur2, stronger effect = lower value 0.997 | locus YDR318W, strain mcm21, stronger effect = lower value 0.995 | locus YDR334W, strain swr1, stronger effect = lower value 1.01 | locus YDR335W, strain msn5, stronger effect = lower value 1.01 | locus YDR388W, stronger effect = lower value 1 | locus YDR392W, strain spt3, stronger effect = lower value 0.991 | locus YDR502C, strain sam2, stronger effect = lower value 1.01 | locus YEL003W, strain gim4, stronger effect = lower value 1 | locus YEL037C, strain rad23, stronger effect = lower value 0.998 | locus YEL061C, strain CIN8 (second series), stronger effect = lower value 0.997 | locus YEL061C, strain CIN8, stronger effect = lower value 0.995 | locus YER015W, strain faa2, stronger effect = lower value 1 | locus YER016W, strain bim1, stronger effect = lower value 0.99 | locus YER110C, stronger effect = lower value 0.999 | locus YER111C, strain swi4, stronger effect = lower value 0.986 | locus YER155C, strain BEM2 (second series), stronger effect = lower value 0.97 | locus YER155C, strain BEM2, stronger effect = lower value 0.999 | locus YER167W, strain BCK2, stronger effect = lower value 1 | locus YFR010W, strain ubp6, stronger effect = lower value 1 | locus YGL078C, strain dbp3, stronger effect = lower value 0.992 | locus YGL086W, strain mad1, stronger effect = lower value 1 | locus YGL167C, strain pmr1, stronger effect = lower value 1 | locus YGL173C, strain kem1, stronger effect = lower value 0.993 | locus YGL227W, strain vid30, stronger effect = lower value 0.993 | locus YGL240W, strain doc1, stronger effect = lower value 0.996 | locus YGL248W, strain PDE1, stronger effect = lower value 1.02 | locus YGL253W, strain hxk2, stronger effect = lower value 0.995 | locus YGR078C, strain PAC10, stronger effect = lower value 0.994 | locus YGR135W, strain pre9, stronger effect = lower value 0.997 | locus YGR229C, strain SMI1, stronger effect = lower value 1 | locus YGR252W, strain gcn5, stronger effect = lower value 1.19 | locus YHR013C, strain ard1, stronger effect = lower value 0.983 | locus YHR027C, strain rpn1, stronger effect = lower value 1 | locus YHR030C, strain SLT2, stronger effect = lower value 0.998 and 0.973 | locus YHR079C, strain IRE1 (second series), stronger effect = lower value 0.996 | locus YHR079C, strain IRE1, stronger effect = lower value 0.964 | locus YHR094C, strain hxt1, stronger effect = lower value 0.957 | locus YHR129C, strain ARP1, stronger effect = lower value 0.999 | locus YHR142W, strain chs7, stronger effect = lower value 0.992 | locus YHR200W, strain rpn10, stronger effect = lower value 0.986 | locus YIL066C, strain RNR3, stronger effect = lower value 1.01 | locus YIL073C, strain SPO22, stronger effect = lower value 0.978 | locus YIL125W, strain kgd1, stronger effect = lower value 0.988 | locus YIR030C, strain dcg1, stronger effect = lower value 0.998 | locus YJL092W, strain hpr5, stronger effect = lower value 0.995 | locus YJL095W, strain BCK1 (second series), stronger effect = lower value 0.994 | locus YJL095W, strain BCK1, stronger effect = lower value 0.985 and 0.986 | locus YJL115W, strain asf1, stronger effect = lower value 1 | locus YJL129C, strain trk1, stronger effect = lower value 1.02 | locus YJL134W, strain LCB3, stronger effect = lower value 0.997 | locus YJL154C, strain vps35, stronger effect = lower value 0.997 | locus YJL164C, strain tpk1, stronger effect = lower value 0.997 | locus YJL166W, strain qcr8, stronger effect = lower value 1 | locus YJL168C, strain set2, stronger effect = lower value 0.996 | locus YJL187C, strain SWE1 (second series), stronger effect = lower value 0.992 | locus YJR043C, strain POL32, stronger effect = lower value 0.985 | locus YJR066W, strain TOR1, stronger effect = lower value 0.912
